# The campaign covered roughly 310,000 compounds. About 14,000 (4.5%) showed an effect of 50% or more. The effect is printed as a negative number. What follows is part of a selection rich in strong results, with near analogues and random picks from the rest.
# Molecular target: human ether-à-go-go-related gene (hERG) potassium channel (human, UniProt Q12809)
# Assay: primary screen, population patch clamp on CHO cells stably expressing hERG; higher = less effect of the substance
# 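Further: peak tail current of the secondary pulse compared with the same well before compound.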
# Chain of human ether-à-go-go-related gene (hERG) potassium channel (Q12809 whole entry, looked up): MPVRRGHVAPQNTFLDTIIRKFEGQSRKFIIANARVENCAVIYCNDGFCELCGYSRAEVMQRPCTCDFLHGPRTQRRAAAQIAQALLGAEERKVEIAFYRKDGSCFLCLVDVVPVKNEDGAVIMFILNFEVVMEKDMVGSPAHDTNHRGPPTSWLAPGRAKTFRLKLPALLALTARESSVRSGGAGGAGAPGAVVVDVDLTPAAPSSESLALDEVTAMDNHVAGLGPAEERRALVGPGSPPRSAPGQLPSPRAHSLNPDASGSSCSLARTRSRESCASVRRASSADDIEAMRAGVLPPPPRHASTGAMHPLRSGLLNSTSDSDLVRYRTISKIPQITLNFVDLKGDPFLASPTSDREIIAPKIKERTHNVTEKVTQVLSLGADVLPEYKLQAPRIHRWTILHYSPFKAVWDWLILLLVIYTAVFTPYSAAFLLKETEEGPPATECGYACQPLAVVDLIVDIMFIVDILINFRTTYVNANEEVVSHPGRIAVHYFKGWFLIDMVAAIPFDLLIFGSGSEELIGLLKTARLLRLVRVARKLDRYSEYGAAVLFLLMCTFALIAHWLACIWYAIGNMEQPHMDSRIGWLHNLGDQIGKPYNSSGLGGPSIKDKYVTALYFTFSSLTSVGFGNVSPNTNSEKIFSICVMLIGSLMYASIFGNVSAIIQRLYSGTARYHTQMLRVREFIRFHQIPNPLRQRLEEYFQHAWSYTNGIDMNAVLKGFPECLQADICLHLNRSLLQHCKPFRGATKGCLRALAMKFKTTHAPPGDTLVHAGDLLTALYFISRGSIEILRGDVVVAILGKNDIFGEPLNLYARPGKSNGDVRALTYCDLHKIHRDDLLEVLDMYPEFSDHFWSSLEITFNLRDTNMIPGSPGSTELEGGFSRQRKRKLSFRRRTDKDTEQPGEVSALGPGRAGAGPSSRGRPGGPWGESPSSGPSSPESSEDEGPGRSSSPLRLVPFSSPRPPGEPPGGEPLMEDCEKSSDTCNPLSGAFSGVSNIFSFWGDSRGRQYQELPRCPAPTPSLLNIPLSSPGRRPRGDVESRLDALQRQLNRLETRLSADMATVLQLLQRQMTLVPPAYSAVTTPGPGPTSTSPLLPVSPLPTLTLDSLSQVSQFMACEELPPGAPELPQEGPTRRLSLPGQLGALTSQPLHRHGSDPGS
row,Structure (SMILES),"hERG current change (%, negative = inhibition) at 10uM [%]"
1,CN(c1cccc2cccnc12)S(=O)(=O)c1ccccc1,-8.43
2,CC(C)CCNC(=O)C1CCN(Cc2cccc(OCc3ccccc3)c2)CC1.O=C(O)C(=O)O,-50.8
3,O=C(Nc1ccc2c(c1)OCO2)C1CCN(S(=O)(=O)c2ccc3c(c2)OCCO3)CC1,7.45
4,Cc1cccn2c(Nc3ccccc3)c(-c3ccccn3)nc12,1.81
5,NC(=O)c1ccc(NC(=O)CN2CCN(C(=O)c3ccco3)CC2)cc1,-3.09
6,CCn1nc(C(=O)Nc2cccc(S(=O)(=O)N3CCCC3)c2)c2ccccc2c1=O,-22.3
7,Cc1ccc(COCCN2CCN(S(=O)(=O)c3ccc(C)cc3)CCC2=O)cc1,6.17
8,CCc1nc2ccc(C(=O)N3CCN(c4ccc([N+](=O)[O-])cc4)CC3)cc2nc1CC,-72.1
9,S=c1[nH]c2ccccc2o1,18
10,COc1cc(C(C)=O)ccc1OCC(=O)Nc1ccc(C)c(S(=O)(=O)N2CCCCCC2)c1,-26.3
11,COc1ccc(C(=O)Nc2nc3ccc(OC)cc3s2)cc1,12.6
12,COc1cccc(-c2ccc(NC(=O)C3CCCN(CCCn4nc(C)cc4C)C3)cc2)c1 (stereo not shown),-66
13,C#CCNC(=O)C1=C[C@@H](c2ccc(Br)cc2)C[C@@H](OCc2ccc(CO)cc2)O1,16.6
14,Cc1ccccc1-c1nc(CN2CCN(C(=O)c3ccco3)CC2)c(C)o1,-5.18
15,COc1cc(CN2CCC(Cc3ccccc3)CC2)c([N+](=O)[O-])cc1OC,0.589
16,CNCc1c(OCc2ccccc2F)ccc2ccccc12.Cl,-63.5
17,Cc1ccc(/C=C2/SC(=S)N(CCCC(=O)Nc3cc([N+](=O)[O-])ccc3O)C2=O)cc1,13.1
18,O=C(NCCc1nc2ccccc2[nH]1)c1ccc([N+](=O)[O-])cc1,-56.8
19,CCN(CC)S(=O)(=O)c1ccc(-c2nnc(SCC(=O)Nc3nnc(C)s3)n2CC)cc1,12.2
20,CC(C)Cc1nnc(NC(=O)CCC(=O)NC2CCCCCC2)s1,-48.6
21,Cc1c(C)c2ccc(OC(C)C(=O)NCCc3c[nH]c4ccccc34)cc2oc1=O (stereo not shown),-2.3
22,Cc1ccc(C(C(=O)NC(C)(C)C)N(C(=O)c2csnn2)c2ccccc2F)o1 (stereo not shown),-9.84
23,CC(C)c1ccc(NC(=O)CNC(=O)Cn2cnc3ccccc3c2=O)cc1,3.21

row,Structure (SMILES),"hERG current change (%, negative = inhibition) at 10uM [%]"
1,CCCn1ncc([C@@H]2C[C@H]3CN(Cc4cccc(Cl)c4)C(=O)[C@]34CCCN24)c1C,-43.6
2,CCOC(=O)N1CCN(c2ccc(S(=O)(=O)N(Cc3ccccc3)Cc3ccccc3)cn2)CC1,-4.41
3,Cc1ccc(NC(=O)Nc2cccc3ccccc23)cc1,19.5
4,Cc1ccc(-n2ncc3c2CC(C)(C)CC3NC(=O)CCN2CCCO2)cc1 (stereo not shown),-37.7
5,Cc1ccn2c(Nc3ccccc3)c(-c3ccccn3)nc2c1,-10.8
6,CCn1c(CNC(=O)COc2ccc(C(C)C)cc2)nnc1SCC(=O)NC1CCCCC1C (stereo not shown),-16.8
7,CC(=O)Cc1c(C(=O)O)c(C)nn1-c1ccccc1,21.5
8,O=C(O)C1CC=CCC1C(=O)NC12CC3CC(CC(C3)C1)C2 (stereo not shown),3.51
9,O=C(NCc1cccnc1)c1cccn2c(=O)c3sccc3nc12,-63.2
10,Cc1cccn2c(=O)nc(SCC(=O)N3CC(C)OC(C)C3)nc12 (stereo not shown),1.96
11,COc1ccc(C2C=C(c3cccs3)Nc3nc(CCCO)nn32)cc1 (stereo not shown),-57.9
12,O=S(=O)(O)c1cnccc1Nc1cccc(C(F)(F)F)c1,5.95
13,CCOC(=O)C1CCN(CCC(=O)Nc2ccc(Cl)cc2)CC1,-62.4
14,CC(C)(C)c1ccc(-c2n[nH]c(=S)n2C2CCCC2)cc1,4.01
15,O=C(CSc1ncccn1)N/N=C/c1ccccc1[N+](=O)[O-],11.3
16,C=C[C@]1(C)C[C@@H](OC(=O)CSCCN(CC)CC)[C@]2(C)C(C)CC[C@]3(CCC(=O)[C@H]32)[C@@H](C)[C@@H]1O.O=C(O)/C=C/C(=O)O (stereo partly shown),-68.3
17,Cc1c2cnn(CC(=O)N3CCC4(CC3)OCCO4)c(=O)c2c(C)n1Cc1ccc(F)cc1,-7.31
18,CCOC(=O)c1c(C)[nH]c(C)c1S(=O)(=O)NCCc1sccc1C,-0.705
19,COc1ccc(N2CCC(CNC(=O)Nc3cccc(OC)c3)C2)cc1 (stereo not shown),-15.7
20,O=C(CN1CCN(C(=O)c2ccccc2)CC1)Nc1ccc(Cl)cc1F,-71
21,COc1ccc(CN2C(=O)CN(C3CCCCCC3)C(=O)C2c2ccc(F)cc2)cc1 (stereo not shown),3.27
22,CC1(OC(=O)C2CCCC2)C(=O)C=C2C=C(c3ccsc3)N(CCCCO)C=C2C1=O (stereo not shown),1.16
23,COc1cccc(NC(=O)CCNS(=O)(=O)c2ccc3c(c2)CC(C)N3C(=O)C2CC2)c1 (stereo not shown),-5.18

row,Structure (SMILES),"hERG current change (%, negative = inhibition) at 10uM [%]"
1,O=[N+]([O-])c1cc(S(=O)(=O)/N=C(/c2ccccc2)N2CCOCC2)ccc1Cl,-23.9
2,C/C(N)=C(/C#N)C(=O)CSc1nc2ccccc2c(=O)n1CCCOC(C)C,-21.2
3,COc1cc(OC)c2ccc(=O)oc2c1C(CCN1CCCC(C)C1)c1ccc2c(c1)OCO2 (stereo not shown),-61
4,CCOc1ccccc1OCCOCCN1CCN(Cc2ccccc2)CC1.O=C(O)C(=O)O,-48.5
5,Cc1nc2nc(-c3ccc(Cl)cc3)nn2c(C)c1Cl,8.82
6,Cl.Clc1ccc(OCCOCCN2CCc3ccccc3C2)c(Cl)c1,-69.8
7,CC1=CC(=O)c2c(O)ccc(O)c2C1=O,-42.6
8,O=C(Nc1cccc(O)c1)C1CC(c2c(F)cccc2Cl)=NO1 (stereo not shown),-15.6
9,COc1ccc(CNC(=O)C2CCN(C(=O)Cc3ccccc3)CC2)cc1,-13.5
10,Cc1ccc(C(C)C)c(OCCOCCN2CCNCC2)c1.O=C(O)C(=O)O,-3.95
11,O=C(c1cccc2ccccc12)N1CCN(c2ccc([N+](=O)[O-])c(N3CCOCC3)c2)CC1,-13.7
12,CN(C)/C=C(\C(=O)c1ccc(F)cc1F)c1nnnn1-c1ccccc1,21.1
13,CC(C)(C)c1ccc(C(=O)N2CCC(C(=O)NCC3CCCO3)CC2)cc1 (stereo not shown),-23.6
14,CCOC(=O)N1CCC(N2C(=O)c3ccccc3C2Nc2ccccc2)CC1 (stereo not shown),-9.74
15,C/C(=N/NC(=O)c1ccc2c(c1)OCO2)c1cccc([N+](=O)[O-])c1,-10.1
16,Cc1cccn2c(CN(C)C3CCOC3)c(C(=O)N3CCCCC3)nc12 (stereo not shown),32.3
17,O=C(Nc1nc(-c2ccco2)c(-c2ccco2)s1)c1cnccn1,3.8
18,COc1ccc(O)c(CN2CCN(CCc3ccccc3)C(CCO)C2)c1 (stereo not shown),-54.6
19,O=C(CSc1nc2ccccc2s1)NCC1CCCO1 (stereo not shown),7.82
20,COc1ccc(NC(=O)CSc2nnc(C3CC3)n2C)cc1S(=O)(=O)N1CCOCC1,-0.595
21,CCCC1(CCC)C(=O)NC(=NCCc2ccc(OC)c(OC)c2)NC1=O,13.4
22,O=C(O)c1cc(C2CC2)nn1-c1ccccc1,17.5
23,CCCC(=O)Nc1c2c(nc3ccccc13)N(c1ccccc1)CC2,-1.55

row,Structure (SMILES),"hERG current change (%, negative = inhibition) at 10uM [%]"
1,c1ccc(CCCCN2CCN=C2Nc2ccccc2)cc1,-42
2,CCCC(=O)N(c1ccc(C(=O)O)cc1)c1nc(-c2ccccc2)c(C)s1,14.2
3,Cc1cc(Nc2c(C)n(C)n(-c3ccccc3)c2=O)n2c(nc3ccccc32)c1C#N,-73.6
4,COc1ccc(Cn2c(=O)oc3ccc(C)cc32)cc1,1.22
5,CCC(O)(CC)C(=O)N/N=C/c1cc(Br)cc(Br)c1O,-1.02
6,Cc1ccc(CN2CCN(Cc3ccccc3F)CC2)cc1.O=C(O)C(=O)O,-12.2
7,CCS(=O)(=O)N1CCC(C(=O)NCCN2CCN(Cc3ccccc3)CC2)CC1,2.07
8,COc1cccc(NC(=O)c2cc3c(=O)n4ccccc4nc3n(CC(C)C)c2=N)c1,-82
9,Cc1cccc(NC(=O)c2ccco2)c1C,22.4
10,OCC[C@@H]1C[C@H](O)[C@@H](O)[C@]2(CCCCO2)O1,21.2
11,CN1CCN(C(=O)C2CCN(c3ncnc4c3nc3n4CCCCC3)CC2)CC1,17.7
12,O=C(CCC1COc2ccccc2O1)N1CCCC1 (stereo not shown),-3.13
13,O=C(NCCN1CCOCC1)/C(=C\c1ccc(F)cc1)NC(=O)c1ccccc1,-62.3
14,Cc1cc(C)cc(NC(=S)NCc2ccc3c(c2)OCO3)c1,-8.9
15,O=C(c1ccc2c(c1)OCO2)C1CCCN(C(=O)NCc2ccccc2)C1 (stereo not shown),-14.3
16,CCCCn1c(CNC(C)=O)nc2ccccc21,3.5
17,CCOC(=O)C1CCN(C(=O)c2cc3c(=O)n4ccccc4nc3s2)CC1,-6.6
18,COc1ccccc1NC(=O)CN1CCC(n2c(C)nc3cc(F)ccc32)CC1,-72.2
19,CC(=O)c1ccc(NS(=O)(=O)Cc2ccccc2)cc1,3.41
20,O=[N+]([O-])c1cc([N+](=O)[O-])c(N2CCCCCC2)cc1NCCO,-13.4
21,Cc1nnc(SCc2ccc(Cl)cc2)nc1/C=C/N(C)C,-72.6
22,Cc1nc2ncnn2c(N2CCCC(C(=O)Nc3ccccc3Br)C2)c1C (stereo not shown),-60.2

# From publication PMC4336329 (PLoS ONE, 2015)
